The record followed here is PubChem BioAssay.

Assay [1] deals with Human papillomavirus type 1a protein E7 (residues 44-93). Put plainly: HPV1a E7 fragment binders on microarrays, primary screen, biochemical, small-molecule microarray, residues 44-93, 635 nm fluorescence (AID 1108).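 Further: E7 fragment applied at 1 µg/mL in TBST for 1 h at 4 C; score combines spot fluorescence with its signal to noise ratio.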 To be noted: small-molecule microarray binding, fluorescence 635 nm; higher = more signal.
Assay [2] is described as follows: modulators of HCV replicon luciferase signal, primary screen, HCV replication inhibitor project, Huh7 cells, luciferase reporter (AID 1109).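 Further: huh7 hepatoma cells harbouring a luciferase neomycin HCV replicon reporter; luciferase luminescence as measure of HCV replicon replication; test concentration not given here.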 To be noted: 48 h, higher = more signal. In general terms: A replicon is a self-replicating genome or part of one, used to study replication in cells.
The target in assay [3] is Left-right determination factor 2 (Homo sapiens) (UniProt O00292). Put plainly: LEFTY2 binders on small-molecule microarrays, primary screen, biochemical, small-molecule microarray, 635 nm fluorescence scan (AID 1110). As to conditions: LEFTY2 binding, higher = more signal.
Left-right determination factor 2 (Homo sapiens), sequence (O00292 whole entry, looked up): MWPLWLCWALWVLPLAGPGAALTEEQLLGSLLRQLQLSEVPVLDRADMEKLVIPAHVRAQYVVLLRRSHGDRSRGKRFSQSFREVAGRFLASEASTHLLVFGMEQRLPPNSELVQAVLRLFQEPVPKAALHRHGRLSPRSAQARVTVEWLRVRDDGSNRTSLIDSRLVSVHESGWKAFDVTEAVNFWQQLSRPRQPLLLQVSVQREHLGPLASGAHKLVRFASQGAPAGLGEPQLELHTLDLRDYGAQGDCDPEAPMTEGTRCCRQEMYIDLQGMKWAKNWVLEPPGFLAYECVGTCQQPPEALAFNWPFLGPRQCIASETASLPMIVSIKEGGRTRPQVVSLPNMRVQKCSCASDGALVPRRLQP
For assay [4], the target named is Calmodulin-1 (Homo sapiens) (UniProt P0DP23). The assay can be described thus: CALM1 binders on microarrays, EGTA buffer, profiling panel, biochemical, small-molecule microarray, Cy5-labelled CALM1 (AID 1111).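 Further: labelled calmodulin applied in Tris saline Tween buffer holding calcium plus EGTA and DTT.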 As to conditions: Cy5-CALM1 binding fluorescence, higher = more signal.
Assay [5] has the same target. The assay can be described thus: calcium-bound CALM1 binders on microarrays, profiling panel, artefact control for SMM control-protein annotation, biochemical, small-molecule microarray, Cy5-labelled CALM1, plus calcium (AID 1112).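 Further: score merges spot fluorescence with signal to noise from triplicate slides.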 As to conditions: Cy5-CALM1 binding fluorescence, higher = more signal.
Assay [6] can be described thus: small-molecule microarray binders of probe aWnt5a, primary screen, biochemical, biotinylated probe, 635/667 nm fluorescence (AID 1113).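 Further: score merges 667 nm fluorescence intensity with signal-to-noise per printed feature.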 To be noted: higher = more signal.
A short description of assay [7]: small-molecule microarray binders of probe aShh, primary screen, biochemical, biotinylated probe, 635/667 nm fluorescence (AID 1114).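 Further: probe is biotin-labelled aShh protein from a stem cell growth factor screen; measures binding of labelled protein to compounds printed on the slide; score merges feature fluorescence at 667 nm with signal-to-noise.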 To be noted: higher = more signal.
Assay [8] in a line: small-molecule microarray binders of probe aNog, primary screen, biochemical, biotinylated probe, 635/667 nm fluorescence (AID 1115).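 Further: probe is biotinylated aNog protein used at 0.15 µg/mL for 1 h at 4 C; z-score combines 667 nm fluorescence of each spot with its signal to noise.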 As to conditions: higher = more signal.
The target of assay [9] is Torsin-1A-interacting protein 1 (Homo sapiens) (UniProt Q5JTV8). The assay can be described thus: LAP1 binders from COS7 cell lysate, primary screen, small-molecule microarray, 635/667 nm fluorescence (AID 1116). To be noted: COS7-hLAP1 lysate binding, 635 nm fluorescence, higher = more signal.
Torsin-1A-interacting protein 1 (Homo sapiens), sequence (Q5JTV8 whole entry, looked up): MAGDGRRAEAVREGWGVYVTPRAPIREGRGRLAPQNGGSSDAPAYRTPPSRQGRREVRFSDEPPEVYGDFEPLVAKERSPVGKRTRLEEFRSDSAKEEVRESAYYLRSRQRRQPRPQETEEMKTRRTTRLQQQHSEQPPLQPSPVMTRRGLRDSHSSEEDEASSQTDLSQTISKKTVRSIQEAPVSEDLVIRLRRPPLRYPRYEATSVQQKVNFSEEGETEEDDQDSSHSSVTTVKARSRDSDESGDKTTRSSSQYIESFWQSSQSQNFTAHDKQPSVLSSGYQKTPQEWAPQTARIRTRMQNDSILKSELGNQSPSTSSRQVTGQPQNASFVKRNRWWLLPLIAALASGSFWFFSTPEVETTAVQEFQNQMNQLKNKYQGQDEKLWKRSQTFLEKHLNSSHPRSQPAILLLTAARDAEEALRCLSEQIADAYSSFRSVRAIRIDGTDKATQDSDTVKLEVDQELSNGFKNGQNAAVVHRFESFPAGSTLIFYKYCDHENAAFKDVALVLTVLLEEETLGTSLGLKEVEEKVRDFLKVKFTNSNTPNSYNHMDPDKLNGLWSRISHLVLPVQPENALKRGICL
The target of assay [10] is Alpha-bungarotoxin (Bungarus multicinctus) (UniProt P60615). The assay can be described thus: alpha-bungarotoxin binders on microarray, profiling panel, artefact control for SMM control protein annotation, biochemical, small-molecule microarray, Alexa647 label, 635/667 nm fluorescence (AID 1117). To be noted: alpha-BTX-A647 binding fluorescence, higher = more signal.
Alpha-bungarotoxin (Bungarus multicinctus), sequence (P60615 whole entry, looked up): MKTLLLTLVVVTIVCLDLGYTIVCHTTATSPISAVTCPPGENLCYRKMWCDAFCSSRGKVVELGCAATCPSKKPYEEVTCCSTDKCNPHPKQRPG

On to `COc1ccc([Si](C)(C)[C@H]2[C@H](CCO)O[C@@]3(C(=O)N(Cc4cccc(N5C(=O)c6cccc7cccc5c67)c4)c4ccccc43)[C@@H]2C)cc1`, for which the composite z-score in assay [1] was 1.06; in [3], -0.652; in assay [4], 1.04; in [5] it was 0.591; in assay [6], 0.0618; in assay [7], 0.0121. Moreover, the composite z-score in assay [8] was 0.741; in assay [9], 0.116; in [10], 0.621. Further, the z-score in assay [2] was -4.97.
As for `COc1ccccc1CN1C(=O)c2ccccc2[C@](Cc2ccccc2I)(C(=O)NCc2ccccc2)[C@@H]1c1ccc(CO)cc1`, the composite z-score was 0.0977 in assay [1]; -0.703 in [3]; 0.0656 in assay [4]; 0.556 in [5]; 0.037 in assay [6]; -0.264 in assay [7]. The composite z-score is -0.268 in assay [8], -0.0999 in [9] and 1.05 in assay [10]. In assay [2], this molecule registered a z-score of -0.641.
As to `COC(=O)[C@@]1(Cc2ccc(OC)cc2)[C@H]2c3cc(C(=O)N(C)C)n(CCSCCO)c3C[C@H]2CN1C(=O)c1ccccc1`, the composite z-score in [1] was 1.39; in [3] it was -0.675; in assay [4] it was 2.02; in [5], 0.954; in assay [6], 0.149; in assay [7] it was 0.234. The composite z-score was -0.553 in assay [8], 0.904 in assay [9] and 0.569 in assay [10]. In addition, the z-score in assay [2] is -1.41.
`[N-]=[N+]=NCc1ccccc1C[C@]1(C(=O)NCCN2CCOCC2)N=C(c2ccc(OCCCO)cc2)O[C@H]1c1ccccc1CN=[N+]=[N-]`: the composite z-score in assay [1] was 1.43; in assay [3] it was 0.278; in assay [4], 0.86; in assay [5], 0.368; in [6] it was -0.124; in [7], -0.146. For the same molecule, the composite z-score in assay [8] was -0.158; in assay [9] it was 1.59; in assay [10] it was 1.28. The same molecule came in with a z-score in [2] of -3.91.
As to `COc1ccc([Si](C)(C)[C@H]2[C@H](CC(=O)N3CCC[C@H]3CO)O[C@@]3(C(=O)N(Cc4cccc(N5CCC5=O)c4)c4ccccc43)[C@@H]2C)cc1`, the composite z-score in assay [1] is 1.41; in [3], 0.992; in assay [4] it was -0.105; in assay [5], -0.363; in assay [6], -0.0203; in assay [7], 0.265. For the same molecule, the figures for the composite z-score in assay [8], in [9] and in assay [10] were 0.572, 0.901 and 0.872, respectively. Also, the z-score in [2] was -2.36.
As for `O=C1C[C@@](C(=O)O)(c2ccc([N+](=O)[O-])cc2)[C@@H](c2ccc(CO)cc2I)N1CC12CC3CC(CC(C3)C1)C2`, the composite z-score in assay [1] was 0.997; in assay [3], -0.44; in assay [4] it was 1.67; in assay [5], 0.889; in assay [6] it was 0.0206; in assay [7] it was 0.0434. For the same molecule, the composite z-score was determined as 0.108 in assay [8], 0.817 in assay [9] and 2.3 in [10]. The z-score in assay [2] is -3.31.
On to `[N-]=[N+]=Nc1ccccc1[C@@H]1OC(c2ccc(OCCCO)cc2)=N[C@]1(CCS(=O)(=O)c1ccccc1)C(=O)N1CCCCC1`, for which the composite z-score is 1.22 in assay [1]; -0.175 in assay [3]; 2.16 in [4]; 1.26 in assay [5]; 0.129 in assay [6]; 0.408 in assay [7]. Also, the composite z-score in assay [8] amounted to 0.755; in [9] it was 1.79; in assay [10] it was 3.01. For the same molecule, in [2], the z-score was 0.0018.
In the case of `Cc1cc(C)c(C(O)C2C=CC3C(=O)NC(=O)C3N2Nc2ccccn2)c(C)c1` (stereo not given), the composite z-score was 1.22 in assay [1]; -0.318 in assay [3]; 0.62 in [4]; 0.153 in assay [5]; -0.0596 in [6]; 0.0469 in assay [7]. Moreover, the composite z-score in assay [8] is 1.63; in assay [9], 0.849; in assay [10], 0.0525. In assay [2], this molecule showed a z-score of 0.544.
Take `C=C(CCCC)C(=O)CC[C@@H](OC(=O)c1ccccc1-c1ccccc1C(=O)O)c1ccc(CO)o1`: the composite z-score was 0.776 in assay [1]; 0.584 in assay [3]; -0.213 in assay [4]; -0.483 in assay [5]; -0.0478 in assay [6]; 0.108 in assay [7]. In addition, the composite z-score in assay [8] is -0.266; in [9], 1.23; in assay [10], -0.146. In assay [2], the z-score is -0.705.
As to `CC1CC/C=C\[C@H]2OC34C=CCN(c5ccc6ccccc6c5)C(=O)[C@H]3N(CCCCCO)C(=O)[C@@H]4C2C(=O)O1` (stereo not given in full), the composite z-score in assay [1] was -2.21; in [3], -1.64; in [4], -0.827; in assay [5] it was -0.16; in [6], -0.141; in assay [7], -0.214. The composite z-score in [8] was -0.119; in [9], -1.16; in assay [10] it was -1.28. Also, the z-score in assay [2] came to 0.324.
As to `CCCNC(=O)[C@@]1(C)c2ccccc2C(=O)N(C(C)C)[C@H]1c1ccc(CO)cc1`, the composite z-score in assay [1] is -0.0794; in assay [3] it was -1.28; in assay [4], -0.58; in assay [5] it was -0.145; in assay [6] it was -0.212; in [7], -0.262. In addition, the composite z-score in [8] was -0.0172; in [9], -0.109; in assay [10], -0.731. Further, the z-score in assay [2] is -1.99.
